# From PubChem BioAssay AID1159580 (chemical genetic matrix, 2015)
# The whole screen tested about 5,500 compounds, of which about 2,000 (36%) were called active. About 18% were inconclusive and are not listed. This is one part of the list. Values without a mark were called inactive. Cut-off read from the data, not from the text of the source: active = normalized growth mostly below about 0.91 (no sharp cut-off); inconclusive = no clear call, values can overlap the other calls; inactive = mostly above about 0.92.
# Assay: chemical genetic growth profiling, strain panel (AID 1159580);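 note: tested at 20 µM; growth read once vehicle control cultures reached saturation at 30 °C; 1 = growth at the plate median or of vehicle wells; lower values mean less growth of the strain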
# Conditions: growth OD
# [1] = S. cerevisiae deletion strains, locus YAL013W, strain DEP1, stronger effect = lower value
# [2] = S. cerevisiae deletion strains, locus YBR229C, strain ROT2, stronger effect = lower value
# [3] = S. cerevisiae deletion strains, locus YDL101C, strain DUN1, stronger effect = lower value
# [4] = S. cerevisiae deletion strains, locus YDR150W, strain NUM1, stronger effect = lower value
# [5] = S. cerevisiae deletion strains, locus YEL061C, strain CIN8, stronger effect = lower value
# [6] = S. cerevisiae deletion strains, locus YGR078C, strain PAC10, stronger effect = lower value
# [7] = S. cerevisiae deletion strains, locus YHR030C, strain SLT2, stronger effect = lower value
# [8] = S. cerevisiae deletion strains, locus YHR087W, strain rtc3, stronger effect = lower value
# [9] = S. cerevisiae deletion strains, locus YJL187C, strain SWE1, stronger effect = lower value
# [10] = S. cerevisiae deletion strains, locus YJR043C, strain POL32, stronger effect = lower value
# [11] = S. cerevisiae deletion strains, locus YJR075W, strain HOC1, stronger effect = lower value
# [12] = S. cerevisiae deletion strains, locus YKL190W, strain CNB1, stronger effect = lower value
# [13] = S. cerevisiae deletion strains, locus YLR039C, strain RIC1, stronger effect = lower value
# [14] = S. cerevisiae deletion strains, locus YLR058C, strain SHM2 (second series), stronger effect = lower value
# [15] = S. cerevisiae deletion strains, locus YLR085C, strain ARP6, stronger effect = lower value
# [16] = S. cerevisiae deletion strains, locus YLR262C, strain YPT6, stronger effect = lower value
# [17] = S. cerevisiae deletion strains, locus YML094W, strain GIM5, stronger effect = lower value
# [18] = S. cerevisiae deletion strains, locus YMR219W, strain ESC1, stronger effect = lower value
# [19] = S. cerevisiae deletion strains, locus YMR263W, strain SAP30, stronger effect = lower value
# [20] = S. cerevisiae deletion strains, locus YNL153C, strain GIM3, stronger effect = lower value
# [21] = S. cerevisiae deletion strains, locus YNL298W, strain CLA4 (second series), stronger effect = lower value
# [22] = S. cerevisiae deletion strains, locus YNL322C, strain KRE1, stronger effect = lower value
# [23] = S. cerevisiae deletion strains, locus YNR030W, strain Alg12, stronger effect = lower value
# [24] = S. cerevisiae deletion strains, locus YPL055C, strain LGE1, stronger effect = lower value
# [25] = S. cerevisiae deletion strains, locus YPL241C, strain CIN2, stronger effect = lower value
# [26] = S. cerevisiae deletion strains, locus YPR135W, strain CTF4, stronger effect = lower value
structure (smiles),measurement,setting,value
Cc1ccc(C)n1-c1ccc(C(=O)NNC(=O)c2ccc3nccnc3c2)cc1,normalized growth,[1],0.989
same,normalized growth,[2],1
same,normalized growth,"S. cerevisiae deletion strains, locus YCL061C, strain MRC1, stronger effect = lower value",1.06
same,normalized growth,[3],0.989
same,normalized growth,[4],1.04
same,normalized growth,[5],1.01
same,normalized growth,[6],1.01
same,normalized growth,[7],1.14
same,normalized growth,[8],0.986
same,normalized growth,[9],0.979
same,normalized growth,[10],1.02
same,normalized growth,[11],1.06
same,normalized growth,[12],0.991
same,normalized growth,[13],1.01
same,normalized growth,[14],0.999
same,normalized growth,[15],0.921
same,normalized growth,[16],1.11
same,normalized growth,[17],0.98
same,normalized growth,[18],0.989
same,normalized growth,[19],0.986
same,normalized growth,"S. cerevisiae deletion strains, locus YNL128W, strain TEP1, stronger effect = lower value",0.991
same,normalized growth,[20],1.02
same,normalized growth,[21],0.992
same,normalized growth,[22],0.999
same,normalized growth,[23],1
same,normalized growth,[24],0.995
same,normalized growth,[25],0.976
same,normalized growth,[26],1.13
same,normalized growth,"S. cerevisiae strains, strain wild type, stronger effect = lower value",0.993
Cc1ccc(C)n1-c1ccc(C(=O)NNS(=O)(=O)c2ccc(Cl)cc2)cc1,normalized growth,[1],1.01
same,normalized growth,[2],1.01
same,normalized growth,[3],1.04
same,normalized growth,[4],0.991
same,normalized growth,[5],1.01
same,normalized growth,[6],1.01
same,normalized growth,[7],0.955
same,normalized growth,[8],1.01
same,normalized growth,[9],1.02
same,normalized growth,[10],0.999
same,normalized growth,[11],0.995
same,normalized growth,[12],0.978
same,normalized growth,[13],0.985
same,normalized growth,[14],1
same,normalized growth,[15],0.962
same,normalized growth,[16],0.98
same,normalized growth,[17],1.1
same,normalized growth,[18],1
same,normalized growth,[19],1
same,normalized growth,"S. cerevisiae deletion strains, locus YMR307W, strain GAS1, stronger effect = lower value",0.979
same,normalized growth,[20],1.01
same,normalized growth,[21],0.945
same,normalized growth,[22],1
same,normalized growth,[23],0.993
same,normalized growth,"S. cerevisiae deletion strains, locus YOL006C, strain TOP1, stronger effect = lower value",1.03
same,normalized growth,[24],1.01
same,normalized growth,[25],1.14 [resistant] (active)
same,normalized growth,[26],0.946
